Sampled rows, rich in hits. Any-hit rate of the full collection: about 32%.
CYP2C19 act: increases human CYP2C19 enzyme activity; 96,000 tested, under 10 active; recombinant CYP2C19, luciferin-H EGE luminescence; stronger effect = higher value; 0 = fully inhibited enzyme, 1 = untreated enzyme; activation factor at 5 µM; AID 1025;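 active = activation factor of at least 2 at 5 µM in the primary screen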
PostGolgi yeast: growth inhibition of a yeast mutant, post-Golgi transport screen. AID 739. hit rate 0.9% among 98,000. post-Golgi transport phenotypic cell assay. inhibition, % at 10 µM;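 note: yeast cells grown in 1536-well plates; yeast grown about 18 h at 30C before absorbance read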
CYP2C9 act: CYP2C9 (human) activation | P11712 | recombinant CYP2C9, luciferin-H conversion, luminescence; stronger effect = higher value; factor 1 = untreated enzyme, 0 = blocked | activation factor at 5 µM | hit rate 1.4% among 96,000;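 active = activation factor of 2 or more for CYP2C9 at a 5 µM dose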
Target sequence (P11712 whole entry, looked up): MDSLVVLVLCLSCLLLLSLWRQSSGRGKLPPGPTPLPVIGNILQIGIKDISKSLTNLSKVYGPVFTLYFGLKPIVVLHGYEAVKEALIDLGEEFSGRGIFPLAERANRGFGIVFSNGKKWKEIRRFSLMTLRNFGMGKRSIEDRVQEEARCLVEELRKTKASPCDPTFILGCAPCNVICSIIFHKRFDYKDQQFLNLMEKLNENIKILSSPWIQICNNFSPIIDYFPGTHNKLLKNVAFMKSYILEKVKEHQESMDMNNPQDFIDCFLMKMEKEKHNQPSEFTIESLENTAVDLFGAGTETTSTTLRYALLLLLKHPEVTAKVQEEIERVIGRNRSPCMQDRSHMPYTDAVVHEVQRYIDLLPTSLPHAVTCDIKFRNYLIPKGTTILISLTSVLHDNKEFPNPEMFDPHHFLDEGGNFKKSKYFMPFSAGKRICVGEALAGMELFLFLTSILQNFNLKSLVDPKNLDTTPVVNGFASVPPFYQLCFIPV
PostGolgi ctrl: growth of the yeast control strain, post-Golgi counter-screen; efflux-deficient yeast background strain, growth absorbance A615, 16 h; inhibition, % at 10 µM; hit rate 5% among 98,000; AID 738
CYP2C9 inh: inhibitors of human CYP2C9; P11712; CYP2C9 Supersomes, luciferin-H conversion, luminescence; inhibition, % at 5 µM; hit rate 20% among 96,000;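 active = blocking of liver enzyme CYP2C9 beyond about 50% at 5 µM, limit read from the data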
CYP2C19 inh: blocks human cytochrome P450 2C19. P33261. inhibition, % at 5 µM. hit rate 21% among 96,000. CYP2C19 Supersomes, luciferin-H EGE luminescence, 30 min;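 active = CYP2C19 inhibition above a set limit at 5 µM in the primary screen, cut at about 50% in these data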
Each line names hits and unclear results; the compound was inactive in the other large screens. Cut-off read from the data, not from the text of the source, unless noted: active = inhibition above about 30%; inactive = the rest.

Cc1cc(C)cc(N(CC(=O)NC2CCCCC2)C(=O)CCC(=O)Nc2cc(C)ccn2)c1	none (no result: PostGolgi yeast, PostGolgi ctrl)
CCOCCCNC(=O)CN1C(=O)CSc2cc(S(=O)(=O)N3CCCCCC3)ccc21	none
Clc1ccccc1-c1nn2c(-c3ccncc3)nnc2s1	CYP2C9 inh 74, CYP2C19 inh 78
CCCCC(=O)NC(Nc1ccc(C)cn1)(C(=O)OCC)C(F)(F)F (stereo not given)	CYP2C19 inh 66
COCCCNC(=O)c1ccc(N(C)S(=O)(=O)c2ccc(OC)cc2)cc1	CYP2C9 inh 70
CCOC(=O)c1cnc(SC)nc1Oc1cccc(NS(=O)(=O)c2ccc(F)cc2)c1	CYP2C9 inh 76.9
O=S(=O)(N1CCCCC1)n1nnc2ccccc21	CYP2C19 inh 82
CC(C)CC(=O)Nc1ccc(C(=O)NNC(=O)C(c2ccccc2)c2ccccc2)cc1	none
COC(=O)C1C2C=CC(C3CC23)C1C(=O)OCC(=O)c1ccc(OC)cc1 (stereo not given)	CYP2C19 inh 83.4
COC(=O)CN(n1cnnc1)S(=O)(=O)c1ccc(C)cc1	none
Cn1c(N2CCN(C(=O)C34CC5CC(CC(C5)C3)C4)CC2)nc2ccccc21	none (no result: PostGolgi yeast, PostGolgi ctrl)
CSCSC1=C(C#N)C(c2ccc(Cl)cc2)C(C(C)=O)=C(C)N1 (stereo not given)	CYP2C9 inh 100.0, CYP2C19 inh 98.1
CC(CC1C(C#N)=C(N)OC2=C1C(=O)CCC2)c1ccccc1 (stereo not given)	CYP2C9 inh 87.8, CYP2C19 inh 92.6
Cc1nc(CSc2ccc(Cl)cc2)cc(N2CCOCC2)n1	CYP2C19 inh 94
COc1cc(C(=O)NCCc2cn3ccc(C)cc3n2)cc(OC)c1OC	none
COc1cc(=O)[nH]c(=O)n1CC(=O)c1ccccc1	none (no result: CYP2C19 act, CYP2C9 act, CYP2C9 inh, CYP2C19 inh)
O=C(NCCC(c1ccccc1)c1ccccc1)c1ccc(Br)o1	CYP2C9 inh 74, CYP2C19 inh 67
CCCOc1c(Br)cc(/C=N/O)cc1OC	none
O=C(Oc1ccccc1)c1ccccc1OS(=O)(=O)c1ccccc1	CYP2C9 inh 58.7
Cn1c(=O)oc2cc(S(=O)(=O)N3CCCC(C(=O)N4CC=C(c5ccccc5)CC4)C3)ccc21 (stereo not given)	CYP2C19 inh 72
O=C(NNC(=O)c1ccccc1O)c1ccc(Cl)cc1	none
CCOC(=O)C1CCN(C(=O)CN(C)S(=O)(=O)c2cc(C)ccc2OC)CC1	CYP2C9 inh 54.2
CCCc1nnc(NC(=O)CCC(=O)N2CCN(c3ccccn3)CC2)s1	none
Cc1c(C(=O)O)sc(=S)n1CCOc1ccccc1	none
CCC(=Nc1ccc(Cc2ccncc2)cc1)c1c(O)n(C)c(=O)n(C)c1=O	CYP2C9 inh 91.7, CYP2C19 inh 95.6
CCn1c(SCC(=O)Nc2nccs2)nnc1-c1ccc(S(=O)(=O)N2CCCCCC2)cc1	CYP2C9 inh 52
CCn1nc(C)c(NC(=O)CCCSc2nc(-c3ccco3)cc(C(F)(F)F)n2)c1C	CYP2C9 inh 80.7, CYP2C19 inh 54.3
Cc1cc(Cl)c(S(=O)(=O)Nc2ccc3c(c2)OCO3)cc1OCC(=O)NC1CCCCC1	CYP2C9 inh 62, CYP2C19 inh 79
COCC(=O)Nc1ccc(N(C)C)cc1	none
CCCCOCCCNC(=O)c1c(-c2ccccc2)noc1C	CYP2C19 inh 68
O=C(CSCSCC(=O)Nc1ccc2c(c1)OCO2)Nc1ccc2c(c1)OCO2	CYP2C9 inh 80
CCOc1ccccc1N(CC(=O)NC(C)(C)C)C(=O)Cn1nnc(-c2ccc(C)o2)n1	none
COc1ccc(-c2nnc(SCC(=O)Nc3ccc4c(c3)OCCO4)n2N)cc1OC	CYP2C9 inh 58.3
C=C1CC2C=C(NC(C)=O)CC(C1)C2 (stereo not given)	none
NC(=O)c1ccccc1NS(=O)(=O)Cc1ccccc1	CYP2C9 act 4
COc1ccc(S(=O)(=O)N(C)CC(=O)N2CCC(C(N)=O)CC2)cc1Cl	CYP2C9 act 2
CCN1CCN(C(=O)c2ccc3c(c2)N(Cc2ccc(F)cc2)C(=O)c2ccccc2S3=O)CC1 (stereo not given)	none (no result: CYP2C19 act, CYP2C9 act, CYP2C9 inh, CYP2C19 inh)
NS(=O)(=O)c1ccc(NC(=O)CCc2ccccc2)cc1	none
Cc1cc(NC(=O)CSc2n[nH]c(-c3cccs3)n2)no1	none
Cc1cc(C(=O)NCCCN2CCCC2=O)no1	none
COc1cccc(/C=N/Nc2nc(Nc3ccccc3)nc(-n3nc(C)cc3C)n2)c1O	PostGolgi ctrl 58, CYP2C9 inh 79, CYP2C19 inh 68
Cc1oc2ccc(OCc3ccc(F)cc3)cc2c1C(=O)O	none
CCOC(=O)C1=C(CC)Nc2ccccc2N=C1NC(=O)Nc1ccccc1OC	PostGolgi ctrl 37
C=CCOC(=O)C1C(=O)CC(C)(O)C(C(=O)OCC=C)C1c1ccc(OC)cc1 (stereo not given)	CYP2C19 inh 52.5
COc1ccccc1-n1c(CNC(=O)c2ccco2)nnc1SCC(=O)Nc1cc(C)ccc1C	CYP2C9 act 2
CCSc1nc2cc(C(=O)OC)ccc2c(=O)n1CC	none (no result: CYP2C19 act, CYP2C9 act, CYP2C9 inh, CYP2C19 inh)
N#CC1=C(N)N2C(=C(C#N)C1c1ccccc1)Sc1ccccc12 (stereo not given)	none
Cc1ccnc(-n2c(CCN3C(=O)c4ccccc4C3=O)nc3ccccc3c2=O)c1	CYP2C9 inh 69.0, CYP2C19 inh 59.9
CCNc1ccc2c(Cl)cc(=O)oc2c1	none
Cc1c(Cl)cccc1NC(=O)CCC(=O)NNC(=O)c1ccccc1Cl	none
COc1cccc(OC)c1-c1nn2c(-c3ccco3)nnc2s1	CYP2C9 inh 68, CYP2C19 inh 89 (no result: PostGolgi yeast, PostGolgi ctrl)
N#Cc1c(NCCN)nc(NCc2ccccc2)c2c1CCN(Cc1ccccc1)C2	CYP2C9 inh 95, CYP2C19 inh 88 (no result: PostGolgi yeast, PostGolgi ctrl)
Cc1ccc2cc(CN(Cc3nnnn3C3CCCCC3)CC3CCCO3)c(=O)[nH]c2c1 (stereo not given)	CYP2C19 inh 81
Cc1cccc(OCCCC(=O)Nc2ccc(N3CCCCC3)cc2)c1	none
CCCCSc1nc(C)[nH]c1[N+](=O)[O-]	none
O=C(CC(=O)N/N=C/c1ccc(Cl)cc1Cl)NCc1ccccc1	CYP2C19 inh 55
Cc1ccc(C)c(S(=O)(=O)N2C(=S)NC(=O)C2CC(C)C)c1 (stereo not given)	CYP2C9 inh 80
CCOC(=O)c1sc(NC(=S)NC(=O)CC(C)C)cc1C	none
COc1ccc2c(c1OC)C(=O)OC2C1c2c(cc3c(c2OC)OCO3)CCN1C (stereo not given)	CYP2C9 inh 89, CYP2C19 inh 89
CCOc1ccc(NC(=O)CN(c2cccc(C(F)(F)F)c2)S(C)(=O)=O)cc1	CYP2C9 inh 72, CYP2C19 inh 85
Cc1c(C(=O)N(Cc2cccs2)C2CCS(=O)(=O)C2)oc2ccccc12 (stereo not given)	none
O=C(CC12CC3CC(CC(C3)C1)C2)NCC(=O)N1CCc2ccccc2C1	none
COc1ccc(C(=O)N(CN2CCCC2=O)c2cc(C)on2)cc1OC	none
CCOc1ccccc1NC(=O)CSc1nccn1-c1ccccc1	CYP2C9 act 2.4, CYP2C19 inh 67.1
NC(=O)/C(=N\OC(=O)c1ccco1)c1nc(-c2ccc(Br)cc2)cs1	none
O=C(Cc1ccc(S(=O)(=O)N2CCCC2)s1)Nc1nc2c(s1)CCCC2	none
CC(C)COC(=O)N(C)c1ccc(C(O)(C(F)(F)F)C(F)(F)F)cc1	none

Compound activity: PubChem, several laboratories
